Consider ten molecules from PubChem BioAssay (NCATS).

Several values for one entry are separate records, joined by “and”; a condition that tells them apart may be missing. Identical values can stand only once. Records with an inconclusive call do not appear. Activity calls are given as the source filed them. Calls follow the shape of the dose curve; as a rule, active = well fitted curve in the direction sought with a large enough effect; inconclusive = small, poorly fitted or top-dose-only effect, or another doubt; inactive = no such curve, though single readings can be large; an effect the other way counts as inactive or inconclusive.

Experiment [1] is described as follows: Cell Viability - LYMP2-005 (AID 967). In short, it runs like this:
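qHTS viability screen in LYMP2-005 cells: 24 h at 37 C with compound, ATP luminescence via CellTiter-Glo, AC50 from Hill curves.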

Experiment [2] in a line: Cell Viability - LYMP2-009 (AID 968). Also: nearly all actives have a fitted effect of over 55% in size.
A short description of experiment [3]: Cell Viability - LYMP2-011 (AID 969). Also: nearly all actives have a fitted effect of over 60% in size. In short, it runs like this:
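Luminescent ATP read-out (CellTiter-Glo, 30 min RT) after 24 hr compound exposure at 37 C in human lymphoblastoid cells, 2500 cells/well. Decreasing ATP indicates cytotoxicity; AC50 from standard Hill fit.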

Experiment [4] is described as follows: Cell Viability - LYMP2-013 (AID 970). Also: nearly all actives have a fitted effect of over 55% in size. Summed up:
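CellTiter-Glo luminescence (cellular ATP) read after 30 min at RT. Cells: human lymphoblastoid line, 2500/well, 24 hr compound exposure at 37 C. Tetraoctylammonium bromide positive control; AC50 via standard Hill fit of qHTS titrations.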

The nature of experiment [5]: Cell Viability - LYMP2-015 (AID 971). Also: nearly all actives have a fitted effect of over 55% in size. Summed up: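 qHTS cytotoxicity: 2500 cells/well, 5 hr 37 C, compound 24 hr 37 C, CellTiter-Glo 30 min RT, luminescence. Loss of ATP = toxicity; AC50 via standard Hill fit.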
Experiment [6] is described as follows: Cell Viability - LYMP2-017 (AID 972). Also: nearly all actives have a fitted effect of over 55% in size. Summed up:
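Luminescent ATP read-out (CellTiter-Glo, 30 min RT) reports viable cell number. Cells: human lymphoblastoid line, 2500 per well, 5 hr preincubation, 24 hr compound exposure at 37 C. AC50 is derived from qHTS concentration-response data using the standard Hill model.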

A short description of experiment [7]: Cell Viability - LYMP2-019 (AID 973). Also: nearly all actives have a fitted effect of over 55% in size. Summed up: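 qHTS, 1536-well; 2500 cells/well; 5 hr pre-incubation, 24 hr compound exposure, 37 C; CellTiter-Glo added, 30 min RT; luminescence read; AC50 via standard Hill equation.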
Experiment [8] in a line: Cell Viability - LYMP2-021 (AID 974). Summed up:
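ATP luminescence (CellTiter-Glo, 30 min RT) after 24 h compound exposure at 37 C; 2500 human lymphoblastoid cells/well, 5 h settle beforehand. Cytotoxicity = concentration-dependent ATP drop, AC50 by Hill fit.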

Experiment [9] in a line: Cell Viability - LYMP2-023 (AID 975). Also: nearly all actives have a fitted effect of over 55% in size. In short, it runs like this: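 CellTiter-Glo luminescence after 30 min at room temperature; decrease in intracellular ATP reflects toxicity. Cells: human lymphoblastoid line, 2500/well, 24 hr compound exposure at 37 C. AC50 fitted to standard Hill equation from concentration-response.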
The nature of experiment [10]: Cell Viability - LYMP2-025 (AID 976). Summed up: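 CellTiter-Glo luminescence (cellular ATP) after 24 h compound exposure at 37 C; LYMP2-025 human lymphoblastoid cells, 2500/well, complete medium. Tetraoctylammonium bromide positive control. AC50 by Hill equation fit of qHTS concentration-response.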
A short description of experiment [11]: Cell Viability - LYMP2-002 (AID 977). Summed up: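 Human lymphoblastoid cells (2500/well) in complete medium were preincubated 5 hr at 37 C, then exposed to compounds for 24 hr at 37 C. Intracellular ATP was read by CellTiter-Glo luminescence; AC50 came from Hill-equation concentration-response fits.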
Experiment [12] in a line: Cell Viability - LYMP2-006 (AID 978). Also: nearly all actives have a fitted effect of over 60% in size. Summed up:
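Concentration-dependent loss of intracellular ATP in a human lymphoblastoid line after 24 hr treatment at 37 C was measured by CellTiter-Glo luminescence, with AC50 values obtained from standard Hill-equation modelling.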

Experiment [13] is described as follows: Cell Viability - LYMP2-007 (AID 979).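 Also: cells exposed to compound for 24 h before reading; nearly all actives have a fitted effect of over 60% in size.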 Summed up: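 qHTS cytotoxicity: 2500 cells/well, 5 hr 37 C settle, compound 24 hr 37 C, CellTiter-Glo 30 min RT, luminescence. Decrease in ATP = toxicity. AC50 by standard Hill equation; tetraoctylammonium bromide positive control.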
Experiment [14] is described as follows: Cell Viability - LYMP2-008 (AID 980). Also: nearly all actives have a fitted effect of over 60% in size. In short, it runs like this: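 Luminescent ATP read-out (CellTiter-Glo, 30 min RT) after 24 hr compound exposure at 37 C of human lymphoblastoid cells in complete medium. Decrease in ATP taken as cytotoxicity; AC50 derived by standard Hill fit of qHTS concentration-response data.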
Experiment [15] is described as follows: Cell Viability - LYMP2-012 (AID 982).
Experiment [16] can be described thus: Cell Viability - LYMP2-014 (AID 983). Also: nearly all actives have a fitted effect of over 50% in size. Summed up: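 2500 cells/well, 5 hr 37 C; cpd 24 hr 37 C, complete medium; CellTiter-Glo 30 min RT, luminescence; ATP loss = toxicity; AC50 via Hill eqn; tetraoctylammonium bromide positive control.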
Experiment [17] in a line: Cell Viability - LYMP2-016 (AID 984). Also: nearly all actives have a fitted effect of over 55% in size. Summed up: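 Acute toxicity in a Coriell human lymphoblastoid line is scored as loss of intracellular ATP over 24 h of treatment in complete medium. CellTiter-Glo signal is fitted across concentrations with the Hill equation to give AC50.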
Experiment [18] in a line: Cell Viability - LYMP2-018 (AID 985). Also: nearly all actives have a fitted effect of over 50% in size. Summed up: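 2500 cells/well; 5 hr 37 C; cmpd 24 hr 37 C, complete medium; CellTiter-Glo 30 min RT; luminescence. Tetraoctylammonium bromide positive control. AC50 via Hill fit.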
A short description of experiment [19]: Cell Viability - LYMP2-022 (AID 987). Also: nearly all actives have a fitted effect of over 55% in size. In short, it runs like this:
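Luminescent ATP read-out (CellTiter-Glo, 30 min, RT) after 24 hr, 37 C compound exposure of 2500 human lymphoblastoid cells/well in complete medium. Cytotoxicity taken as concentration-dependent ATP loss; AC50 from standard Hill equation.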

Experiment [20] can be described thus: Cell Viability - LYMP2-024 (AID 988). Also: nearly all actives have a fitted effect of over 60% in size. In short, it runs like this:
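ATP-based luminescence (CellTiter-Glo, 30 min RT) after 24 h compound exposure at 37 C of 2500 lymphoblastoid cells/well; decrease in ATP taken as cytotoxicity. qHTS concentration-response fitted to standard Hill equation for AC50.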
Potency is read from the fitted curve at half-maximal effect.

`CC[n+]1c(-c2ccccc2)c2cc(N)ccc2c2ccc(N)cc21`: the Potency is 6.31 µM (active) in experiment [1]; 15.8 µM (active) in experiment [2]; 12.6 µM (active) in [3]; 15.8 µM (active) in experiment [4]; 15.8 µM (active) in experiment [5]; 15.8 µM (active) in [6]. The Potency in [7] is 12.6 µM (active); in experiment [8], 20 µM (active); in experiment [9], 15.8 µM (active); in experiment [10] it was 15.8 µM (active); in experiment [11], 15.8 µM (active); in experiment [12], 10 µM (active). In addition, the Potency in experiment [13] was 12.6 µM (active); in [14], 10 µM (active); in experiment [15], 7.94 µM (active); in experiment [16], 10 µM (active); in experiment [17] it was 15.8 µM (active); in experiment [18] it was 10 µM (active). In addition, the values for the Potency in experiment [19] and in experiment [20] were 7.94 µM (active) and 12.6 µM (active), respectively.

Regarding `Oc1ccc(Cl)cc1Sc1cc(Cl)ccc1O`, the Potency was 39.8 µM (active) in experiment [2]; 39.8 µM (active) in experiment [7]; 39.8 µM (active) in experiment [8]; 39.8 µM (active) in experiment [13]; 31.6 µM (active) in experiment [15]; 39.8 µM (active) in [18].

Turning to `O=C(CCl)c1ccc(Cl)cc1Cl`, the Potency in experiment [1] was 10 µM (active); in experiment [2], 6.31 µM (active); in [3], 6.31 µM (active); in experiment [4], 7.94 µM (active); in experiment [5] it was 5.01 µM (active); in experiment [6], 3.16 µM (active). Further, the Potency is 7.94 µM (active) in experiment [7]; 3.98 µM (active) in [8]; 6.31 µM (active) in experiment [9]; 7.94 µM (active) in experiment [10]; 7.94 µM (active) in [11]; 7.94 µM (active) in experiment [12]. The Potency in experiment [13] is 5.01 µM (active); in experiment [14] it was 7.94 µM (active); in [15], 3.16 µM (active); in experiment [16], 5.01 µM (active); in [17] it was 5.01 µM (active); in [18] it was 3.16 µM (active). The Potency was 2 µM (active) in [19] and 2.51 µM (active) in experiment [20].

In the case of `COP(=O)(OC)OC=C(Cl)Cl`, the Potency entry in experiment [1], in experiment [2], in [3], in experiment [4], in experiment [5] and in experiment [6] was “inactive” in each case. The Potency entry in [7], in [8], in experiment [9], in experiment [10], in experiment [11] and in experiment [12] was “inactive” throughout. Further, the Potency result in experiment [13], in experiment [14], in experiment [15], in experiment [16], in experiment [17] and in experiment [18] was “inactive” each time. The Potency result in experiment [19] and in experiment [20] was “inactive” each time.

For `CNC(=O)Oc1cccc2ccccc12`, the Potency entry in experiment [1], in [2], in experiment [3], in [4], in [5] and in [6] was “inactive” in each case. In addition, the Potency entry in [7], in experiment [8], in experiment [9], in experiment [10], in [11] and in experiment [12] was “inactive” in each case. Also, the Potency entry in [13], in experiment [14], in experiment [15], in [16], in experiment [17] and in experiment [18] was “inactive” throughout. Moreover, the Potency result in experiment [19] and in experiment [20] was “inactive” throughout.

Consider `CN(C)C(=S)SSC(=S)N(C)C`, for which the Potency was 0.501 µM (active) in [1]; 0.199 µM (active) in experiment [2]; 0.316 µM (active) in experiment [3]; 0.398 µM (active) in experiment [4]; 0.251 µM (active) in experiment [5]; 0.199 µM (active) in [6]. For the same molecule, the Potency is 0.199 µM (active) in experiment [7]; 0.501 µM (active) in experiment [8]; 0.316 µM (active) in experiment [9]; 0.251 µM (active) in experiment [10]; 0.316 µM (active) in experiment [11]; 0.251 µM (active) in experiment [12]. In addition, the Potency in [13] is 0.316 µM (active); in experiment [14], 0.251 µM (active); in experiment [15] it was 0.199 µM (active); in [16], 0.199 µM (active); in experiment [17] it was 0.316 µM (active); in [18], 0.199 µM (active). Besides, the Potency in [19] is 0.158 µM (active); in experiment [20] it was 0.251 µM (active).

Take `C[C@@H]1C[C@@H]([C@H](O)CC2CC(=O)NC(=O)C2)C(=O)[C@@H](C)C1`: the Potency in [4] is 2 µM (active); in experiment [5] it was 2 µM (active) and 1 µM (active); in experiment [6] it was 1.58 µM (active); in experiment [12], 2.51 µM (active); in experiment [15], 631 nM (active) and 794 nM (active); in [18], 1 µM (active). Moreover, the Potency in experiment [19] was 794 nM (active) and 1 µM (active); in experiment [20], 0.794 µM (active).

For the molecule `Oc1c(Br)cc(Br)cc1Br`, the Potency entry in [1], in [2], in experiment [3], in [4], in experiment [5] and in [6] was “inactive” each time. Further, the Potency result in experiment [7], in experiment [8], in [9], in [10], in experiment [11] and in [12] was “inactive” throughout. In addition, the Potency result in experiment [13], in experiment [14], in experiment [15], in [16], in experiment [17] and in experiment [18] was “inactive” in each case. For the same molecule, the Potency result in experiment [19] and in [20] was “inactive” throughout.

Consider `CCCCCCCCCCCC[N+](C)(C)CCOc1ccccc1`, for which the Potency is 31.6 µM (active) in experiment [2]; 39.8 µM (active) in [3]; 31.6 µM (active) in experiment [4]; 31.6 µM (active) in experiment [5]; 39.8 µM (active) in experiment [6]; 39.8 µM (active) in experiment [7]. Besides, the Potency was 39.8 µM (active) in experiment [8]; 50.1 µM (active) in [9]; 50.1 µM (active) in experiment [10]; 50.1 µM (active) in experiment [11]; 20 µM (active) in [12]; 25.1 µM (active) in experiment [13]. Further, the Potency is 25.1 µM (active) in [14]; 39.8 µM (active) in experiment [15]; 39.8 µM (active) in [16]; 31.6 µM (active) in [17]; 39.8 µM (active) in [18]; 39.8 µM (active) in experiment [19]. Besides, in experiment [20], the Potency is 39.8 µM (active).

Take `COC(=O)C1=C(C)NC(C)=C(C(=O)OC)C1c1ccccc1[N+](=O)[O-]`: the Potency in experiment [6] is 50.1 µM (active); in experiment [7], 79.4 µM (active); in experiment [13] it was 39.8 µM (active); in [19] it was 50.1 µM (active); in experiment [20], 39.8 µM (active).
